According to the supplement of paper PMC11732987, “Enantioselective OTUD7B fragment discovery through chemoproteomics screening and high-throughput optimisation” (Communications Chemistry, 2025):

What was measured:
Test in all cases: log2 ratio of Biotin-Ahx-Ub-VS probe labelling (fragment/DMSO); higher = less target engagement (more negative = stronger competition), active = hit call of the paper (q ≤ 0.05, log2 ratio ≤ -1)
Conditions in all cases: compound concentration: 200 uM; treatment time: 3 h
OTUD6B = molecular target: T1, OTUD6B (UniProt Q8N6M0)
T1 sequence (whole entry): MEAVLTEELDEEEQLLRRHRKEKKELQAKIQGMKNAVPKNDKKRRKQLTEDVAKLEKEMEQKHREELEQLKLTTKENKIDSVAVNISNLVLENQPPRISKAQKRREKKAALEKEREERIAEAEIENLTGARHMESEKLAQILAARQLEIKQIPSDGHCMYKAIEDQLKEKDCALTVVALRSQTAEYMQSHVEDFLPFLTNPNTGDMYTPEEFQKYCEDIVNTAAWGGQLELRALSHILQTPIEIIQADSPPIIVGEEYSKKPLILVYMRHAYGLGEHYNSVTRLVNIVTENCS
Method in brief: (§1)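 Average log2 ratios of fragment over vehicle were obtained by unpaired t-test from global-median-normalised Spectronaut label-free quantities. Proteins with ≥2 unique peptides were included. HEK293T lysate (495 µg per sample) was treated in triplicate with fragment at 200 µM or vehicle for 3 h, then with Biotin-Ahx-Ub-VS at 0.5 µM final for 1 h, and labelled DUBs were NeutrAvidin-enriched and run by diaPASEF LC-MS/MS.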

OTUD7B = molecular target: T2, OTUD7B (UniProt Q6GQQ9)
T2 sequence (whole entry): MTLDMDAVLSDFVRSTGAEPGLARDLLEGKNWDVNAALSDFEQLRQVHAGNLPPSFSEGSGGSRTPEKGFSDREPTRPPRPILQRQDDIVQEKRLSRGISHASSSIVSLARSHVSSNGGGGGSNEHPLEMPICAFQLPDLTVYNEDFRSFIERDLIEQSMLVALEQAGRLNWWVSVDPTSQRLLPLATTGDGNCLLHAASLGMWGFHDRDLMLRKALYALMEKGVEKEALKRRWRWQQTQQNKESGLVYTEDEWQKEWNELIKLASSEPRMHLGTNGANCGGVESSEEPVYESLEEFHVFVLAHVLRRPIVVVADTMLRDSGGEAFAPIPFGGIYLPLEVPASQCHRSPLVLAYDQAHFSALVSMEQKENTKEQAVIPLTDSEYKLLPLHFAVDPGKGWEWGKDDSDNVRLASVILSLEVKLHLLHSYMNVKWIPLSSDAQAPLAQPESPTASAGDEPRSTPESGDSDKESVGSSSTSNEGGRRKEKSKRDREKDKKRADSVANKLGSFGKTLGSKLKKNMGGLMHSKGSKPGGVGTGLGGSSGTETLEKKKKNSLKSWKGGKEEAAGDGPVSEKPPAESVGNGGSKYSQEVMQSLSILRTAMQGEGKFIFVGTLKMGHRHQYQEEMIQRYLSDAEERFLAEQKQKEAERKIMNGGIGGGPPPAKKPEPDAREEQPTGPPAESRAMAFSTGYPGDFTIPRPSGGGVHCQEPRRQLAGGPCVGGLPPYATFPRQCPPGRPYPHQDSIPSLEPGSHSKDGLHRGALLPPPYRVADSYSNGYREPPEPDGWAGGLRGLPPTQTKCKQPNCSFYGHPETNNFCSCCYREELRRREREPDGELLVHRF
Method in brief: as §1

PRPF8 = PRPF8 (UniProt Q6P2Q9)
Method in brief: as §1

PSMD7 = molecular target: T3, PSMD7 (UniProt P51665)
T3 sequence (whole entry): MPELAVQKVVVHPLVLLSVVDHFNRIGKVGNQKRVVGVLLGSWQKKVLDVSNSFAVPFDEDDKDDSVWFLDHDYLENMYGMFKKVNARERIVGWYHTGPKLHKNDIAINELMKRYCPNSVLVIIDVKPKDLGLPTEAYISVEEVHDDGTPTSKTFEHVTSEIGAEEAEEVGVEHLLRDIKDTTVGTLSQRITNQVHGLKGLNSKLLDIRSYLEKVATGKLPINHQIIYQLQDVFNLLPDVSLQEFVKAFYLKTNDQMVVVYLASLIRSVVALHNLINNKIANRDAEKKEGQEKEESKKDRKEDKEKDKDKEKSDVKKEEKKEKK
Method in brief: as §1

UCHL1 = UCHL1 (UniProt P09936)
Sequence of UCHL1 (P09936 whole entry, looked up): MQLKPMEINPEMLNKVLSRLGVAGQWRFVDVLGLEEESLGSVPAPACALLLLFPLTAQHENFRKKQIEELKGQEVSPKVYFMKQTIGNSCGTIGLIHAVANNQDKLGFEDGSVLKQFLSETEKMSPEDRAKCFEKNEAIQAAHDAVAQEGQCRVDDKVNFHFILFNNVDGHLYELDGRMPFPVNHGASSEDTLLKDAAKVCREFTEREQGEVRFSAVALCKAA
Method in brief: as §1

UCHL3 = molecular target: T4, UCHL3 (UniProt P15374)
T4 sequence (whole entry): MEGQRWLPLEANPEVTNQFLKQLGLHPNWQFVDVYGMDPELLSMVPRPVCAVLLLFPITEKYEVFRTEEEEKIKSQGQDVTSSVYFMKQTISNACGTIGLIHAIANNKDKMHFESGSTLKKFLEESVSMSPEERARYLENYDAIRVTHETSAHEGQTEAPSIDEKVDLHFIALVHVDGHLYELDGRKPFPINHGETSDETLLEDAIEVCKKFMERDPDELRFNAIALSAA
Method in brief: as §1

UCHL5 = molecular target: T5, UCHL5 (UniProt Q9Y5K5)
T5 sequence (whole entry): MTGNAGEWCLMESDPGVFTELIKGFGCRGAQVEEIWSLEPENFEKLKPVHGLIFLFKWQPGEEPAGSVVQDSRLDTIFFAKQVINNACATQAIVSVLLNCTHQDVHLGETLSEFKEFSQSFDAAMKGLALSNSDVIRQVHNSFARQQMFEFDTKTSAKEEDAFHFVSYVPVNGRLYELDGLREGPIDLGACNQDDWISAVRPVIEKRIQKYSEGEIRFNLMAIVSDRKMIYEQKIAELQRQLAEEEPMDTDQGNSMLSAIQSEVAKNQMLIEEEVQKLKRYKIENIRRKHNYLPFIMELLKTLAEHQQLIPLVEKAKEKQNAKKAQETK
Method in brief: as §1

USP10 = USP10 (UniProt Q14694)
Sequence of USP10 (Q14694 whole entry): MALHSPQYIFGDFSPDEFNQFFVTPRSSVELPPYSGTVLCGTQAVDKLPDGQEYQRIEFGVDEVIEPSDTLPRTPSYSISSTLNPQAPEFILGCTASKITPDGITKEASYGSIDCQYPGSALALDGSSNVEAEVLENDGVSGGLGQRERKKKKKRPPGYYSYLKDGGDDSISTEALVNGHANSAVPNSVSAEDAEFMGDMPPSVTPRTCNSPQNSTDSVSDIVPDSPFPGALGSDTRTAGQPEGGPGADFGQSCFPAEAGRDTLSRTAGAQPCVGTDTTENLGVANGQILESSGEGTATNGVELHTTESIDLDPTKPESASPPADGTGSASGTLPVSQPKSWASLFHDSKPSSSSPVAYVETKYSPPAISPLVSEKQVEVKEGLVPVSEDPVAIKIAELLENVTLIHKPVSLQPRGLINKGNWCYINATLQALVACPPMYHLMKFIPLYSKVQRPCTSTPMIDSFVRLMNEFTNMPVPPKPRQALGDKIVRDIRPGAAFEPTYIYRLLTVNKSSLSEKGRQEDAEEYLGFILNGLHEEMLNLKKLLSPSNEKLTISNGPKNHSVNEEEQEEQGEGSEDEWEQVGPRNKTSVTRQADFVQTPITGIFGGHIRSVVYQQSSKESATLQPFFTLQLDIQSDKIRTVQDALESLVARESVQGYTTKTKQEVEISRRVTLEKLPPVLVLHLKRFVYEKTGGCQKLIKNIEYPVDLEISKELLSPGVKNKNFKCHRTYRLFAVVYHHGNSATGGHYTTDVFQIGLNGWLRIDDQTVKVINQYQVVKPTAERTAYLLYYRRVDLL
Method in brief: as §1

USP15 = molecular target: T6, USP15 (UniProt Q9Y4E8)
T6 sequence (whole entry): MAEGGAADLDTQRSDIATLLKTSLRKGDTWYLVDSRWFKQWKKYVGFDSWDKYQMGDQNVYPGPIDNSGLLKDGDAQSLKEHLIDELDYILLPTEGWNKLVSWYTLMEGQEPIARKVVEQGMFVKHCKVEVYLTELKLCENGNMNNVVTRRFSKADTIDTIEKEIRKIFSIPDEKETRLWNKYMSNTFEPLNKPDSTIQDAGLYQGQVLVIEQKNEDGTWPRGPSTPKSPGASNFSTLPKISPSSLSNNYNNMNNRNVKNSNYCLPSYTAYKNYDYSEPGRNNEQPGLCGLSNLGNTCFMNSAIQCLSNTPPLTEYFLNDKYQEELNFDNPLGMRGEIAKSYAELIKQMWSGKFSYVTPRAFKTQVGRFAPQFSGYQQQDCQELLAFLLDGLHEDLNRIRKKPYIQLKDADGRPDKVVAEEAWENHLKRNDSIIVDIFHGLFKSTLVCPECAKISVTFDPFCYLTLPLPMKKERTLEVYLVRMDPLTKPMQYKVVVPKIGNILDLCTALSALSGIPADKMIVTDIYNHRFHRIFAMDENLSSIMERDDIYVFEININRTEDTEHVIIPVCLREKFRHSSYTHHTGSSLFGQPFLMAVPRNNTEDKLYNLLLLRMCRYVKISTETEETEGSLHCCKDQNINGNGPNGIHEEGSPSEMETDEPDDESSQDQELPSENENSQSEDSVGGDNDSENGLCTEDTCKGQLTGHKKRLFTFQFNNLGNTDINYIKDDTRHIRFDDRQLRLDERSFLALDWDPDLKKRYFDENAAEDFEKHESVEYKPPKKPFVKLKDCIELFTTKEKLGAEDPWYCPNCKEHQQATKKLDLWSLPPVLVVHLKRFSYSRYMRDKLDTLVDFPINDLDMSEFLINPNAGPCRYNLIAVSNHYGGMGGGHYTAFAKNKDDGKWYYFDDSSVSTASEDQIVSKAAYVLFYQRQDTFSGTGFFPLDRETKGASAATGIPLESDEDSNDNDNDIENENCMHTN
Method in brief: as §1

USP16 = USP16 (UniProt Q9Y5T5)
Sequence of USP16 (Q9Y5T5 whole entry, looked up): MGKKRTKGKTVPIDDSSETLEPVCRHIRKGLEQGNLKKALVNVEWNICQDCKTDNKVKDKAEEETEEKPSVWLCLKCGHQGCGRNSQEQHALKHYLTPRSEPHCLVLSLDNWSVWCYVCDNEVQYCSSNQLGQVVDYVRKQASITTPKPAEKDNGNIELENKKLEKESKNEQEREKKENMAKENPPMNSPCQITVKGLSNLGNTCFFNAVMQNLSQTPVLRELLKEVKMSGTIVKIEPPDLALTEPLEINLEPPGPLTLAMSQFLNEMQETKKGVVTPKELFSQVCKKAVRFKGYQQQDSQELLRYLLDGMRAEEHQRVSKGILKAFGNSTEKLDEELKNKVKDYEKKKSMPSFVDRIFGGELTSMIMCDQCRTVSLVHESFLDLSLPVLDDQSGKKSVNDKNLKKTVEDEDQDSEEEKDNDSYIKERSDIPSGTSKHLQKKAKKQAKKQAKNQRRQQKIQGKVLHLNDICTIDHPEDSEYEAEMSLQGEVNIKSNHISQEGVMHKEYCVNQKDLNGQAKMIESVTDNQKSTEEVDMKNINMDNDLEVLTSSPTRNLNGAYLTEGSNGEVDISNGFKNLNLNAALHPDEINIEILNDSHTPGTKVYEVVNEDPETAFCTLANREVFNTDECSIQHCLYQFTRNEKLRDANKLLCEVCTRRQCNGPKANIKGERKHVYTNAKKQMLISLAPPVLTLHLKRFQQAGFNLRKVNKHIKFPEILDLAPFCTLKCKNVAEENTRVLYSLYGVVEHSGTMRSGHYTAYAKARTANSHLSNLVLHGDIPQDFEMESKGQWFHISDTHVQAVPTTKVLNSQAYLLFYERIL
Method in brief: as §1

Measured: log2 ratio of Biotin-Ahx-Ub-VS probe labelling

Cl.O=C(CCl)N1CCC(n2nc3ccccc3n2)CC1
inactive: OTUD6B -0.35 | OTUD7B -0.287 | PRPF8 0.224 | PSMD7 -0.494 | UCHL1 -0.9 | UCHL3 -0.23 | UCHL5 -0.457 | USP10 -0.135 | USP15 -0.702 | USP16 -0.441
